# From PubChem
# MITF TRPM1 inh: reduces MITF-dependent TRPM1 promoter luciferase signal | SK-MEL-5 TRPM1 promoter luciferase, 24 h | inhibition, % at 12.5 µM | actives 0.83% (n = 330,000);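 active = mean inhibition across replicates of 60% or more, whatever share of single replicates reaches that level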
# EWS-Fli inh: blocks EWS/Fli oncoprotein-driven transcription; A673 NR0B1-luciferase reporter, viability-normalised; inhibition, % at 12.6 µM; actives 0.67% (n = 350,000);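 active = mean inhibition of at least 50% after viability correction, with every replicate also passing that limit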;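 note: firefly luciferase signal divided by Alamar Blue viability fluorescence both relative to DMSO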
# LMP1 NFkB inh: Epstein-Barr LMP1 NF-kappaB reporter inhibition; LMP1-induced NF-kappaB luciferase reporter cells, luminescence; inhibition, % at 12.5 µM; actives 0.69% (n = 350,000); AID 504558; in the data active = inhibition above about 41%;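 note: 0% = neutral control wells and 100% = reference inhibitor control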
# PAX8 reporter: lowers PAX8-driven luciferase in RMG-I cells. inhibition, % at 12.6 µM. RMG-I TPO-luciferase reporter, SteadyGlo, 24 h. AID 652154. actives 1.2% (n = 360,000);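 active = mean replicate inhibition at least 60% with every replicate also reaching 60%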;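 note: luciferase light reporting Pax8 driven TPO promoter activity; plate controls were median of neutral control wells for no effect and mitoxantrone controls for full effect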
# PGC1a acetyl inh: lowers PGC1a acetylation signal in U2OS cells; AlphaScreen anti-acetyl-lysine; with virally co-expressed GCN5 acetyltransferase; inhibition, % at 15.6 µM; actives 0.17% (n = 350,000); AID 651687;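 active = every replicate shows inhibition of at least 40%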;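 note: 0% = neutral control wells and 100% = positive control wells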
# LGR2 antag: Drosophila LGR2 receptor signaling inhibition; HEK293 LGR2, CRE-luciferase, bursicon-stimulated, 4 h; actives 0.35% (n = 380,000); inhibition, % at 9.99 µM;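 active = drop in luminescence signal, shown as inhibition above about 50% in the replicate tests, limit read from the data, passing the limit was not always enough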;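 note: agonist challenge used bursicon conditioned medium at about half maximal strength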
# * = called active by the depositor; ? = inconclusive; nt = no result given; ! = a repeat was not active. Sampled rows, rich in hits. Any-hit rate of the full collection: about 2.2%.
SMILES,MITF TRPM1 inh,EWS-Fli inh,LMP1 NFkB inh,PAX8 reporter,PGC1a acetyl inh,LGR2 antag
COc1cccc(C(=O)CSc2nnc(CNS(=O)(=O)c3ccc(C)cc3)n2C)c1,1,nt,4,nt,89*,-15
COc1ccc(S(=O)(=O)N(C)C[C@H]2Oc3c(NC(=O)CCC(F)(F)F)cccc3C(=O)N([C@H](C)CO)C[C@@H]2C)cc1,9,-1,56*,8,4,0
O=C(C[C@@H]1C[C@H]2c3cc(NC(=O)Cc4ccncc4)ccc3O[C@H]2[C@@H](CO)O1)NCc1ccc2c(c1)OCO2,nt,7,nt,9,0,-3
Cc1cc(C)c2nc(N3CCC(C(=O)NCCCN4CC(C)CC(C)C4)CC3)sc2c1 (configuration not stated),83*,19,-88,-81,nt,-9
CO[C@H]1CN(C)C(=O)c2cc(NC(=O)c3ccc(F)cc3)ccc2OC[C@H](C)N(C(C)=O)C[C@H]1C,nt,-4,nt,nt,9,16
C[C@@H]1CN([C@H](C)CO)C(=O)c2cccc(NC(=O)Nc3ccc4c(c3)OCO4)c2O[C@@H]1CN(C)CC1CCCCC1,nt,-2,nt,-3,-1,-9
Cc1cc(C(=O)Nc2cccc3c2O[C@@H](CN(C)Cc2ccccc2)[C@@H](C)CN([C@H](C)CO)C3=O)n(C)n1,nt,1,nt,-6,nt,-12
COc1ccc(-c2sc3ccccc3c2-c2ccc(OCCN(C)C)cc2)cc1,76*,43,-14,100*,nt,9
CCN(CC)CC(O)COCCC12CC3CC(CC(C3)C1)C2 (configuration not stated),-13,nt,2,nt,-13,1
Cc1cccnc1Nc1nc(-c2ccccn2)cs1,39,nt,51*,nt,-47,nt
COc1cccc(OC)c1C(=O)NCCSC1CCCCC1,-11,5,59*,15,-1,11
C[C@H]1CCCCO[C@H](CN(C)Cc2ccc(Cl)c(Cl)c2)[C@@H](C)CN([C@@H](C)CO)C(=O)c2cc(NC(=O)Nc3ccccc3)ccc2O1,nt,14,nt,85*,-1,4
CC(C)Cc1nnc(NC(=O)CCS(=O)(=O)c2ccc(Cl)cc2)s1,7,nt,16,71*,nt,13
Cc1ccc(CNC(=O)C2CC(c3cc(C(F)(F)F)cc(C(F)(F)F)c3)=NO2)o1 (configuration not stated),21,54*,-4,1,nt,2
COc1ccc(-c2cc(NC=O)c3ncc(-c4cccc(OC)c4)n3c2)cc1,nt,45,nt,8,-1,-14
C[C@H]1CN([C@@H](C)CO)C(=O)c2cccc(NC(=O)Nc3ccc(F)cc3)c2O[C@H]1CN(C)C(=O)Nc1ccc(C(F)(F)F)cc1,nt,7,nt,80*,11,7
CC1(C(=O)NCc2ccco2)Cc2c(-c3cccc(C(F)(F)F)c3)ccnc2O1 (configuration not stated),nt,39,nt,10,-22,5
COc1cccc(-c2ccc(CC[C@H]3O[C@H]4CC[C@@H](CO)O[C@H]4C[C@@H]3NC(=O)c3cnccn3)cc2)c1,nt,-2,nt,-10,-8,nt
Cc1ccccc1OCC(=O)NCC(=O)N/N=C/c1ccc(Br)o1,-4,nt,0,-38,nt,11
CCC(=O)N1C[C@H](O)COC[C@@H]2O[C@H](CC(=O)N3CCCCC3)CC[C@H]21,nt,0,nt,5,1,19
Cc1ccc(S(=O)(=O)NCC[C@H]2CC[C@@H](NC(=O)c3ccccn3)[C@@H](CO)O2)cc1,nt,5,nt,14,1,-14
O=C(C1CCN(S(=O)(=O)c2cccnc2)CC1)N1CCN(c2ccccc2Cl)CC1,-6,nt,2,nt,7,nt
C[C@@H]1CN([C@H](C)CO)C(=O)c2cccc(NC(=O)C3CC3)c2O[C@H]1CN(C)C(=O)Nc1cccc2ccccc12,nt,0,nt,13,nt,-1
CC[C@@H](C(=O)[C@@H](C)[C@@H](O)[C@H](C)CCc1ccc(C)c(O)c1C(=O)O)[C@H]1O[C@](CC)([C@H]2CC[C@](O)(CC)[C@H](C)O2)C[C@@H]1C,40,26,-7,104*,8,70*
CC[n+]1c(C=C2C=C(C)OC(C)=C2)sc2ccccc21,74*,?,14,85*,-19,21
SMILES,MITF TRPM1 inh,EWS-Fli inh,LMP1 NFkB inh,PAX8 reporter,PGC1a acetyl inh,LGR2 antag
COc1ccc(-c2csc3ncnc(Sc4nnnn4C)c23)cc1,7,-3,87*,101*,-21,?
C[C@H](CO)N1C[C@H](C)[C@@H](CN(C)Cc2ccccc2)OCCCC[C@H](C)Oc2ccc(NS(=O)(=O)c3cn(C)cn3)cc2C1=O,nt,4,nt,-36,-1,-2
CCNc1nc(CN2CCOCC2)nc2sc3c(c12)CCC3,-2,nt,65*,nt,-2,-10
CN1CCc2c(sc(NC(=O)c3ccc([N+](=O)[O-])o3)c2C(N)=O)C1,86*,67*,-3,95*,nt,3
C[C@@H]1CN([C@H](C)CO)S(=O)(=O)c2ccc(-c3cccc(F)c3)cc2O[C@H]1CN(C)C(=O)Nc1cc(F)ccc1F,nt,7,nt,nt,-8,17
COc1ccc(S(=O)(=O)Nc2ccc3c(c2)C(=O)N([C@@H](C)CO)C[C@@H](C)[C@@H](CN(C)Cc2ccc(C(F)(F)F)cc2)OCCCC[C@@H](C)O3)cc1,nt,20,nt,105*,-3,17
Cc1ccc(OCC(=O)NNC(=S)NC(=O)C2CCCCC2)c(C)c1,10,nt,45*,nt,nt,nt
COc1ccccc1N1CCN(c2ncc(C(=O)N3CCN(c4cccc(Cl)c4)CC3)c3ccccc23)CC1,41,14,32,-21,1,39
Nc1nc(CCl)nc(Nc2ccc3ccccc3c2)n1,15,53*,-4,98*,nt,-100
CCCC(CCC)C(=O)O,-11,-8,58*!,8,1,14
CCN(CC(=O)Nc1ccc(NC(C)=O)cc1)C(=O)C1(c2ccc(Cl)cc2)CCC1,nt,1,-1,79*,nt,9
O=C(C[C@H]1CC[C@H](NC(=O)Nc2ccc3c(c2)OCO3)[C@@H](CO)O1)NCc1ccccc1,nt,-1,nt,-7,1,11
Cc1cc(C)nc(S/C=C/C(=O)c2ccccc2F)n1,87*,17,-43,8,-20,nt
O=C(NNc1nc2ccccc2s1)Nc1ccc(Cl)c(Cl)c1,12,3,-3,64*,nt,18
CN(C)CCCNS(=O)(=O)c1ccc(N2CCN(Cc3ccc4c(c3)OCO4)CC2)c([N+](=O)[O-])c1,-4,52*,0,5,nt,5
Cc1cc(C)n(-c2nc(N(c3ccccc3)c3ccccc3)nc(-n3nc(C)cc3C)n2)n1,71*,nt,16,nt,8,nt
COCCOC(=O)N1C(=O)[C@@]2(c3cc(C#Cc4ccc(OC)cc4)ccc31)[C@H](c1ccc(OCCO)cc1)N1[C@H](c3ccccc3)[C@H](c3ccccc3)OC(=O)[C@H]1[C@@H]2C(=O)N1CCN(c2ncccn2)CC1,nt,-4,nt,3,nt,nt
CO[C@H]1CN(C)C(=O)c2cc(NC(=O)c3cc(C)on3)ccc2OC[C@H](C)N(CC2CC2)C[C@@H]1C,nt,-3,nt,-13,3,-2
CS(=O)(=O)N1[C@@H]2Cn3c(ccc(-c4ccccc4)c3=O)[C@H]1[C@@H](C(=O)NCC1CC1)[C@@H]2CO,nt,-7,nt,9,nt,4
COc1ccc(NC(=O)Nc2ccc3c(c2)C(=O)N([C@H](C)CO)C[C@H](C)[C@H](CN(C)Cc2ccc(C(F)(F)F)cc2)OCCCC[C@@H](C)O3)cc1,nt,-1,nt,50,-2,-5
